Screens as filed in PubChem.
HSP90 inh: HSP90 inhibitors, primary screen, cell lysate, luminescence | Rabbit reticulocyte lysate, luciferase refolding luminescence, 3 h | inhibition, % at 5.6 µM | Heat shock protein HSP 90 (rabbit reticulocyte lysate; luciferase refolding) | hit rate 0.91% among 290,000 | AID 1789, 2009;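 active = inhibition above the screen-wide mean plus 3 SD, computed separately per campaign, cut at about 16% in these data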;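 note: inhibitors lower the luminescence because luciferase stays unfolded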
Platelet DG rel: inhibitors of platelet dense granule secretion, primary screen, cell-based, MLPCN, human platelets; human platelet-rich plasma, SFLLRN dense granule ATP release, luminescence; inhibition, %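 (compounds screened at 7.5 µM in platelet-rich plasma)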; hit rate 0.22% among 300,000; AID 1663, 2009;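 active = mean replicate score, as percent of positive control, at or above 50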
SENP6 inh: SENP6 protease inhibitors, primary screen, biochemical, luminescence, uHTS; Recombinant SENP6 catalytic domain, aminoluciferin luminescence; inhibition, % at 10 µM; hit rate 1.8% among 330,000;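 active = inhibition above about 50% at the single tested dose, limit read from the data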
SENP8 block-1: human SENP8 protease inhibitors, primary screen, biochemical, fluorescence, Nedd8 protein substrate, uHTS; Sentrin-specific protease 8 (Homo sapiens), Q96LD8; recombinant SENP8; AID 602440, 2012; hit rate 0.64% among 360,000; inhibition, % at 20 µM; in the data active = inhibition mostly above about 40%, no sharp cut-off; inactive = mostly below about 27%
Target sequence (Q96LD8 whole entry, looked up): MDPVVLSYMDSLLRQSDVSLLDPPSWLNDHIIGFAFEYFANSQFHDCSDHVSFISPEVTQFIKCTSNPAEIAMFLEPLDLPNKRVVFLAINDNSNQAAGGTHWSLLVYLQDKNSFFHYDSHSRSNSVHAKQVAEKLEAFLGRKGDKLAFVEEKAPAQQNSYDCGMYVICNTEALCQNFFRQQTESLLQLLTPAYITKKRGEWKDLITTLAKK
SENP7 block: SENP7 protease inhibitors, primary screen, biochemical, luminescence, uHTS; inhibition, % at 5 µM; recombinant SENP7, Z-RLRGG-aminoluciferin luminescence, 40 min; hit rate 1.5% among 330,000; Sentrin-specific protease 7 (Homo sapiens), Q9BQF6;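 active = inhibition above about 50% at the single test dose, limit read from the data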
SENP8 block-2: SENP8 protease inhibitors, primary screen, biochemical, luminescence; purified SENP8, Z-RLRGG-aminoluciferin cleavage; inhibition, % at 10 µM; hit rate 1.2% among 330,000; AID 2540, 2010; in the data active = inhibition above about 50%
SENP8 confirm: SENP8 protease inhibitors, retest, confirmation, biochemical, luminescence, single concentration | shares compounds with SENP7 block | hit rate 40% among 6,200 | inhibition, % at 12.5 µM | AID 488912, 2010 | Recombinant SENP8, Z-RLRGG-aminoluciferin luminescence, 60 min;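 active = mean inhibition across replicates above about 50%, limit read from the data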
SENP6 conf: SENP6 protease inhibitors, confirmation, biochemical, luminescence, single concentration; shares compounds with SENP7 block; recombinant SENP6, Z-RLRGG-aminoluciferin luminescence; inhibition, % at 12.5 µM; hit rate 58% among 6,200; AID 488915, 2010
SENP7 conf: SENP7 protease inhibitors, retest, confirmation, biochemical, luminescence, single concentration; shares compounds with SENP7 block; recombinant SENP7, Z-RLRGG-aminoluciferin luminescence, 40 min; inhibition, % at 12.5 µM; hit rate 69% among 6,200; AID 488917, 2010
Casp3 select: caspase-3 protease inhibitors, confirmation, selectivity assay for SENP inhibitor project, biochemical, single concentration; purified caspase-3, Z-DEVD-aminoluciferin luminescence, 60 min; shares compounds with SENP7 block; hit rate 60% among 6,200; inhibition, % at 12.5 µM; AID 488918, 2010;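 active = mean inhibition above about 50%, limit read from the data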
Target sequence (P42574 28-227 limits assumed): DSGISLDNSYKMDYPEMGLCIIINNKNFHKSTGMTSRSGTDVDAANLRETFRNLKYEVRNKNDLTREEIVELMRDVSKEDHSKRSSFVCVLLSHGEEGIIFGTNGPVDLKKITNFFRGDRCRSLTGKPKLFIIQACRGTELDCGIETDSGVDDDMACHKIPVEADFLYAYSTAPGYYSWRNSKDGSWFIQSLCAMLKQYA
Luc interf: counter-screen for SENP inhibitors: luminescence interference; AID 488919; hit rate 39% among 6,200; Pre-incubated SENP8/Z-RLRGG-aminoluciferin, luciferase luminescence interference; shares compounds with SENP7 block; inhibition, % at 12.5 µM;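 active = mean inhibition above about 50% when retested at one dose, limit read from the data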
Large screens that a line does not name were inactive (follow-up assays come after a bar, where shown). In the library only some 2.8% were active in any assay of this set; here they are far more common.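 Rule for the calls, unless noted: active = mean inhibition above about 50% in the one-dose retest (limit read from the data); inactive = the rest.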

CCOC(=O)c1c(NC(=O)c2ccccc2N(C)S(=O)(=O)c2ccccc2)sc2c1CCCC2	none
O=C(Nc1nc2c(s1)CCCC2)C1COc2ccccc2O1 (stereo not given)	HSP90 inh 50.9, SENP6 inh 66.7, SENP7 block 59.2, SENP8 block-2 59.2 | SENP8 confirm 74.8 | SENP6 conf 73.0 | SENP7 conf 91.8 | Casp3 select 66.6 | Luc interf inactive
Cc1ccc(C(=O)Nc2ccc3c(c2)OCCO3)o1	SENP6 inh 54 | SENP8 confirm 52 | SENP6 conf inactive | SENP7 conf 80 | Casp3 select 82 | Luc interf 62
NC(=O)C1CCN(C2=C(Cl)C(=O)c3ccccc3C2=O)CC1	SENP6 inh 50.1 | SENP8 confirm inactive | SENP6 conf 75.1 | SENP7 conf inactive | Casp3 select inactive | Luc interf inactive
CCc1ccccc1N(C)S(=O)(=O)c1ccc(-c2cc(C)no2)s1	none
Cc1[nH]n(-c2ccc([N+](=O)[O-])cc2)c(=O)c1C=NCCN1CCN(C(=O)c2ccccc2)CC1	SENP6 inh 88.4, SENP7 block 89.9, SENP8 block-2 69.7 | SENP8 confirm inactive | SENP6 conf inactive | SENP7 conf inactive | Casp3 select 67.1 | Luc interf 59.3
O=C(Nc1cccnc1)c1cc2c(ccc3ccccc32)o1	SENP6 inh 67, SENP7 block 82, SENP8 block-2 61 | SENP8 confirm inactive | SENP6 conf 56 | SENP7 conf 56 | Casp3 select 62 | Luc interf inactive
COc1cccc(NC(=O)c2ccc(OC(F)(F)F)cc2)c1	SENP6 inh 88, SENP7 block 94, SENP8 block-2 85 (no result: HSP90 inh) | SENP8 confirm 66 | SENP6 conf 79 | SENP7 conf 98 | Casp3 select 87 | Luc interf inactive
O=C1C(Cl)=C(N2CCC(C(=O)O)CC2)C(=O)c2ccccc21	SENP6 inh 63.3 | SENP8 confirm 56.2 | SENP6 conf 71.0 | SENP7 conf inactive | Casp3 select inactive | Luc interf inactive
Oc1ccc(/C=C/c2ccnc3ccccc23)cc1	SENP6 inh 61 | SENP8 confirm inactive | SENP6 conf inactive | SENP7 conf 74 | Casp3 select inactive | Luc interf inactive
O=C(NCCOc1ccccc1)c1ccc2n[nH]nc2c1	SENP6 inh 58, SENP8 block-2 50 (no result: HSP90 inh, Platelet DG rel) | SENP8 confirm 68 | SENP6 conf 68 | SENP7 conf 87 | Casp3 select 87 | Luc interf 72
Cc1ccc(NC(=O)CCc2c(C)[nH]c(=O)c(C#N)c2C)cc1	none
COc1ccc(CCN2CC(C(=O)NCCN3CCOC3=O)CCC2=O)cc1 (stereo not given)	none
COc1ccc(C(=O)N=c2sc3ccccc3n2C)cc1	SENP7 block 77, SENP8 block-2 69 | SENP8 confirm inactive | SENP6 conf inactive | SENP7 conf inactive | Casp3 select inactive | Luc interf inactive
O=S1(=O)C[C@@H](O)[C@@H](Nc2ccccc2)C1	none
CN(C(=O)c1ccc(NC(=O)Cc2ccccc2)cc1)c1ccccc1	SENP6 inh 54, SENP7 block 61 | SENP8 confirm inactive | SENP6 conf inactive | SENP7 conf 74 | Casp3 select 65 | Luc interf 59
COc1ccc(CC(=O)N(C)CC(=O)Nc2ccc(F)cc2)cc1S(=O)(=O)N1CCOCC1	none (no result: HSP90 inh, Platelet DG rel)
Cc1ccc(Nc2nc(-c3cccs3)cs2)nc1	HSP90 inh 16.6, SENP6 inh 93.2, SENP8 block-2 91.3 | SENP8 confirm inactive | SENP6 conf 97.8 | SENP7 conf 101.9 | Casp3 select 85.2 | Luc interf 67.5
CC(C)C[C@H](NC(=O)N1CC(=O)Nc2ccccc21)C(=O)N[C@@H](Cc1c[nH]c2ccccc12)C(=O)O	none
CCN1C(=O)[C@@H]2[C@@H](c3ccc(SC4CCCCC4)c(OC)c3)N3CCC[C@@]3(C(=O)OC)[C@@H]2C1=O	none (no result: HSP90 inh, Platelet DG rel)
CCOc1ccc2oc(C(=O)Nc3ccc(N4CCOCC4)cc3)c(C)c2c1	none
C=CCn1c(SCC(=O)Nc2ccc(NC(=O)c3ccco3)c(OC)c2)nnc1-c1ccncc1	SENP6 inh 74.1 | SENP8 confirm inactive | SENP6 conf inactive | SENP7 conf inactive | Casp3 select inactive | Luc interf inactive
Cc1cc(=O)n2[nH]c(N)c(N=Nc3ccccc3)c2n1	none (no result: SENP6 inh, SENP7 block, SENP8 block-2)
Cc1ccc(NC(=O)c2ccc3nsnc3c2)c(Cl)c1	SENP6 inh 62, SENP7 block 81 | SENP8 confirm inactive | SENP6 conf inactive | SENP7 conf inactive | Casp3 select inactive | Luc interf inactive
O=C(Nc1ccc(OCc2ccccc2)cc1)c1cccnc1	none
CC(O)(c1cccnc1)c1nc(-c2cccc(C#N)c2)cs1 (stereo not given)	none (no result: HSP90 inh, Platelet DG rel, SENP6 inh, SENP7 block, SENP8 block-2)
CC1CCCN(c2ncnc3c2cnn3-c2ccc(Cl)cc2)C1 (stereo not given)	SENP6 inh 94, SENP7 block 95, SENP8 block-2 94 (no result: HSP90 inh) | SENP8 confirm 90 | SENP6 conf 94 | SENP7 conf 98 | Casp3 select 92 | Luc interf inactive
O=C(NCC1CCCC(CNC(=O)Nc2ccc(Cl)cn2)C1)Nc1ccc(Cl)cn1 (stereo not given)	none
CCc1nnc(NC(=O)CC(=O)Nc2ccccc2C(=O)O)s1	SENP6 inh 78, SENP7 block 55 | SENP8 confirm 68 | SENP6 conf 63 | SENP7 conf 89 | Casp3 select 88 | Luc interf 71
Cc1nnc(NC(=O)C2COc3ccccc3O2)s1 (stereo not given)	none
CC(=O)c1c(C)[nH]c(C(=O)Nc2ccc3c(c2)OCCO3)c1C	SENP6 inh 58, SENP7 block 58 | SENP8 confirm 57 | SENP6 conf 53 | SENP7 conf 84 | Casp3 select 75 | Luc interf 60
N/C(=N\OC(=O)c1ccccc1Cl)c1cccnc1	Platelet DG rel inconclusive, SENP6 inh 65, SENP7 block 57 | SENP8 confirm 56 | SENP6 conf 54 | SENP7 conf 82 | Casp3 select 79 | Luc interf 64
O=C(NNC(=O)c1ccncc1)Nc1ccc(N=Nc2ccccc2)cc1	none (no result: HSP90 inh, Platelet DG rel, SENP6 inh, SENP7 block, SENP8 block-2)
